Assay outcomes: PubChem BioAssay, National Center for Advancing Translational Sciences (NCATS)
Hits are enriched below; roughly 8.1% of the tested compounds scored in any of these assays.
KB-V1 MDR tox: qHTS assay for MDR1-selective chemotherapeutics: Primary screen using the drug-selected MDR subline cells KB-V1; Potency, µM (titrated, usually from 46.1 µM), most hits filed as cytotoxic; hit rate 3.4% among 400,000; KB-V1 MDR cells viability, CellTiter-Glo, 72 h; also: % is scaled to controls: 0 for no effect and ±100 for the full control effect; nearly all actives have a fitted effect of over 60% in size
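qHTS viability screen in drug-selected KB-V1 MDR cells: 72 h compound treatment at 37 degrees C, ATP luminescence end point.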
KB-3-1 tox: qHTS assay for MDR1-selective chemotherapeutics: Primary screen using the parental adenocarcinoma cell KB-3-1. KB-3-1 viability, CellTiter-Glo ATP luminescence, 72 h. Potency, µM (series often up to 46.1 µM), actives largely listed as cytotoxic. AID 1347075, 2019. hit rate 1.4% among 400,000; also: % is scaled to controls: 0 for no effect and ±100 for the full control effect; nearly all actives have a fitted effect of over 60% in size
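72 h, 37 °C compound treatment of KB-3-1 parental cells; CellTiter-Glo added, 10 min, luminescence read. Data corrected against DMSO-only plates and normalized before curve fitting.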
SW480 rereplic: A quantitative high throughput screen for small molecules that induce DNA re-replication in SW480 colon adenocarcinoma cells | SW480 DNA re-replication, Hoechst DNA content imaging, 48 h | Potency, µM (highest dose often 46.1 µM), for the others: at the top dose re-replication activation, usual class: activators | hit rate 1.8% among 340,000 | AID 624297, 2012; also: % of control where 0% means no effect; nearly all actives have a fitted effect of over 55% in size
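Quantitative HTS format with DMSO vehicle controls; 48 hr drug incubation at 37 C, then 40 min Hoechst staining and scanning imager measurement at 405 nm excitation.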
ELG1 repair inh: qHTS screen for small molecules that inhibit ELG1-dependent DNA repair in human embryonic kidney (HEK293T) cells expressing luciferase-tagged ELG1. HEK293T ELG1-luciferase reporter, luminescence, 16 h; DNA damage induced by 5-fluorouridine. Potency, µM (titrated, usually from 46.1 µM), for inactives: at the highest dose activity change, negative = inhibition, actives largely listed as inhibitors. hit rate 2.3% among 330,000; also: % is scaled to controls: 0 for no effect and ±100 for the full control effect; nearly all actives have a fitted effect of over 55% in size
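HEK293T cells expressing luciferase-tagged ELG1 (2,000/well) received 5-Fluorouridine plus compound or DMSO for 16 hr at 37 °C. Luciferase was read by ONE-Glo luminescence after 30 min at room temperature.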
MCF10A rerep: A quantitative high throughput screen for small molecules that induce DNA re-replication in MCF 10a normal breast cells. MCF 10A DNA re-replication, Hoechst nuclear intensity, 48 h. Potency, µM (highest dose often 46.1 µM), without a hit: at the highest dose activity, positive = re-replication, usual class: activators. hit rate 2.9% among 350,000. AID 624296, 2012; also: % of control where 0% means no effect; nearly all actives have a fitted effect of over 50% in size
* marks the source's active call; other numbers are inactive results; [ ] = remark or other dose. Calls follow the shape of the dose curve; as a rule, active = well fitted curve in the direction sought with a large enough effect; inconclusive = small, poorly fitted or top-dose-only effect, or another doubt; inactive = no such curve, though single readings can be large; an effect the other way counts as inactive or inconclusive. Potency is read from the fitted curve at half-maximal effect.

For COC(=O)c1[nH]c2ccc(F)cc2c1NS(=O)(=O)c1ccc(F)c(C)c1 the results were KB-V1 MDR tox 16µM*, KB-3-1 tox inconclusive, SW480 rereplic -107%, ELG1 repair inh 12% and MCF10A rerep inconclusive.
For S=C(NCc1ccco1)Nc1ccc(Oc2ccc(Cl)cc2)cc1 the results were KB-V1 MDR tox inactive, KB-3-1 tox inactive, SW480 rereplic 11%, ELG1 repair inh inconclusive and MCF10A rerep 7.3µM*.
CC(=O)c1cccc(NC(=O)N2CCCC2C(=O)NCc2ccc3c(c2)OCO3)c1 (stereo not drawn) was read as KB-V1 MDR tox inactive, KB-3-1 tox inactive, SW480 rereplic -6%, ELG1 repair inh inconclusive and MCF10A rerep -4%.
For Cc1ccc(CN(C(=O)c2cc3ccccc3oc2=O)C2CCS(=O)(=O)C2)cc1 (stereo not drawn) the results were KB-V1 MDR tox 15µM*, KB-3-1 tox inactive, SW480 rereplic -8%, ELG1 repair inh inconclusive and MCF10A rerep -3%.
For CN(C)CC1CCCCC1OC(=O)c1ccc(Cl)cc1Cl (stereo not drawn) the results were KB-V1 MDR tox inactive, KB-3-1 tox inactive, SW480 rereplic inconclusive, ELG1 repair inh 10% and MCF10A rerep -2%.
Screening Nc1nc(CSc2nnnn2-c2ccccc2)nc(N2CCCc3ccccc32)n1 returned KB-V1 MDR tox inconclusive, KB-3-1 tox inactive, SW480 rereplic 0%, ELG1 repair inh 16µM* and MCF10A rerep inconclusive.
For CCN(CC)S(=O)(=O)c1ccc(Cl)c(C(=O)NC2CCCC2)c1 the results were KB-V1 MDR tox inactive, KB-3-1 tox inactive, SW480 rereplic -2%, ELG1 repair inh -13% and MCF10A rerep 3%.
For O=C1NC2C3CC(c4ccccc43)C12 (stereo not drawn) the results were KB-V1 MDR tox inactive and KB-3-1 tox inactive.
`O=C(N/C(=C/c1ccc(Cl)cc1)c1nc2ccccc2[nH]1)c1ccco1` gave KB-V1 MDR tox 12µM*, KB-3-1 tox inactive, SW480 rereplic -2%, ELG1 repair inh 2% and MCF10A rerep inconclusive.
CN(C)S(=O)(=O)c1ccc(C(=O)Nc2cc(S(=O)(=O)Nc3ccccc3Cl)ccc2N2CCCCC2)cc1 was read as KB-V1 MDR tox inconclusive, KB-3-1 tox inactive, SW480 rereplic inconclusive, ELG1 repair inh inconclusive and MCF10A rerep -1%.
For CCOc1cc(C(=O)OCC(=O)c2c(N)n(C)c(=O)n(C)c2=O)cc(OCC)c1OCC the results were KB-V1 MDR tox 18µM*, KB-3-1 tox inactive, SW480 rereplic 0%, ELG1 repair inh -15% and MCF10A rerep 3%.
Screening O=C(O)CNc1ncccc1[N+](=O)[O-] returned KB-V1 MDR tox inactive, KB-3-1 tox inactive, SW480 rereplic 2%, ELG1 repair inh 7% and MCF10A rerep -13%[9.22 µM].
CN(C)S(=O)(=O)c1cccc(NC(=O)COc2ccc(C(=O)c3ccccc3)cc2)c1 was read as KB-V1 MDR tox inconclusive, KB-3-1 tox inactive, SW480 rereplic -1%, ELG1 repair inh 13µM* and MCF10A rerep inconclusive.
COC(=O)c1cc2nc(-c3ccc(OC)cc3)cc(C(F)(F)F)n2n1 was read as KB-V1 MDR tox inactive, KB-3-1 tox inactive, SW480 rereplic -2%, ELG1 repair inh -5% and MCF10A rerep 1%.
`Cc1cc(C)c(C)c(S(=O)(=O)Nc2cccc(-n3cnnn3)c2)c1C` gave KB-V1 MDR tox inactive, KB-3-1 tox inactive, SW480 rereplic 1%, ELG1 repair inh 3% and MCF10A rerep -1%.
`COc1ccc(-c2cc(C(=O)OCC(=O)N3CCCCC3)c3ccccc3n2)cc1OC` gave KB-V1 MDR tox 3.7µM*, KB-3-1 tox inactive, SW480 rereplic 4%, ELG1 repair inh 9.2µM* and MCF10A rerep inconclusive.
CC(C)(C)c1cc(CCC(=O)NN)cc(C(C)(C)C)c1O was read as KB-V1 MDR tox inactive, KB-3-1 tox inactive, SW480 rereplic 2%, ELG1 repair inh -10% and MCF10A rerep 0%.
For C=C1C(=O)OC2CC1C(O)CC(C)=CCCC(C)=CC(O)CC2C (stereo not drawn) the results were KB-V1 MDR tox inconclusive, KB-3-1 tox inconclusive, SW480 rereplic inconclusive and MCF10A rerep 1.3µM*.
`NC(=O)C1=CC2C3C=CC2(O)C(=O)OC3O1` (stereo not drawn) gave KB-V1 MDR tox inconclusive, KB-3-1 tox inconclusive, SW480 rereplic 3.7µM* and MCF10A rerep 2.9µM*.
For COc1cccc(Cn2c(=O)sc3ccccc3c2=O)c1 the results were KB-V1 MDR tox inactive, KB-3-1 tox inactive, SW480 rereplic inconclusive, ELG1 repair inh inconclusive and MCF10A rerep 6%.
`CCOc1ccc(CCNC(=O)c2nnc(CS(=O)(=O)c3ccccc3)o2)cc1OCC` gave KB-V1 MDR tox inactive, KB-3-1 tox inactive, SW480 rereplic 19%, ELG1 repair inh -17% and MCF10A rerep 22%.
For CC1(C)c2[nH]c3ccccc3c2C[C@H]2C(=O)N(Cc3ccccc3)C(=O)N21 the results were KB-V1 MDR tox inactive, KB-3-1 tox inactive, SW480 rereplic -5% and MCF10A rerep inconclusive.
Screening CCOC(=O)CC(=O)CSc1nc(-c2ccccc2)cc(-c2ccccc2)c1C#N returned KB-V1 MDR tox inconclusive, KB-3-1 tox inactive, SW480 rereplic inconclusive, ELG1 repair inh inconclusive and MCF10A rerep inconclusive.
O=C(Nc1ccc(OCc2ccccc2)cc1)c1cccs1 was read as KB-V1 MDR tox inactive, KB-3-1 tox inactive, SW480 rereplic 0%, ELG1 repair inh inconclusive and MCF10A rerep -5%.
Screening O=S(=O)(c1ccccc1)N(CC1CO1)c1cccc2ccccc12 (stereo not drawn) returned KB-V1 MDR tox inactive, KB-3-1 tox inactive, SW480 rereplic 21µM*, ELG1 repair inh -8% and MCF10A rerep inconclusive.
`OCCN=C1CCCc2c1[nH]c1ccc(Cl)cc21` gave KB-V1 MDR tox 0.73µM*, KB-3-1 tox 2.1µM*, SW480 rereplic -8%, ELG1 repair inh 8% and MCF10A rerep 13%.
For CC(OC(=O)c1nc(Cl)ccc1Cl)C(=O)Nc1ccc2c(c1)OCCO2 (stereo not drawn) the results were KB-V1 MDR tox inactive, KB-3-1 tox inactive, SW480 rereplic -37%, ELG1 repair inh 20% and MCF10A rerep 1.6µM*.
For O=C(COC(=O)C1CC2C=CC1C2)NCc1ccco1 (stereo not drawn) the results were KB-V1 MDR tox inconclusive, KB-3-1 tox inactive, SW480 rereplic 6%, ELG1 repair inh -3% and MCF10A rerep -5%.
